Laboratory results: PubChem BioAssay (NCATS)
Records with an inconclusive call do not appear. The source made the active and inactive calls. Calls follow the shape of the dose curve; as a rule, active = well fitted cell-killing curve with a large enough effect; inconclusive = small, poorly fitted or top-dose-only effect, or effect the other way; inactive = flat fitted curve, though single readings scatter.

These molecules were tested on Tov112D (assay: Primary qHTS to identify gynecologic anti-cancer compounds using libraries of approved drugs and bioactive compounds (AID 1345084; also: nearly all actives have a fitted effect of over 55% in size)). Details: Gynecologic cancer cell panel viability, ATPlite luminescence, 48 h; series mostly up to 57.5 µM; activity change, negative = cytotoxicity: at the top concentration.
Outline: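 Measured: luminescence after ATPlite addition (15 min, RT). Exposure: 48 h, 37 C, 5% CO2.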
% is scaled to controls: 0 for no effect and ±100 for the full control effect.

SMILES | activity change, negative = cytotoxicity
C[C@@H]1N[C@H]2N(C1=O)c1ccccc1[C@@]2(O)C[C@@H]1C(=O)N[C@@H](C)c2nc3ccccc3c(=O)n21 | 2.44% [at 25.3 µM] (inactive)
COC(=O)C1=CO[C@@H](O[C@@H]2O[C@H](CO)[C@@H](O)[C@H](O)[C@H]2O)[C@H]2[C@@H]1C=C[C@@]21C=C([C@H](C)O)C(=O)O1 | 14% [at 25.3 µM] (inactive)
CC(C)C(NC(=O)c1ccc2ccccc2n1)C(=O)NC(CC(=O)O)C(=O)COc1c(F)cccc1F (stereo not given) | 7.39% (inactive)
CC1CCCCN1S(=O)(=O)c1ccc(N2CCCC2=O)cc1 (stereo not given) | -0.722% (inactive)
COc1cc2c(cc1OC)N1C(=O)C[C@]34C=CCN5CC[C@@H]2[C@@H](CC3)[C@]514 | -14.6% [at 38.5 µM] (inactive)
C=C1CC2C(C)(CCC(=O)O)C(C(C)(C)O)CCC2(C)C2C(=O)OC(C)(C(=O)OC)C(=O)C12C (stereo not given) | -10.5% [at 25.3 µM] (inactive)
CCc1ccc(Cc2ccc3c(c2)[C@]2(OC3)O[C@H](CO)[C@@H](O)[C@H](O)[C@H]2O)cc1 | 6.11% (inactive)
OC[C@H]1O[C@@H](Oc2cc(O)c3c(c2)O[C@@H](c2ccc(O)cc2)[C@H](O)C3)[C@H](O)[C@@H](O)[C@@H]1O | 13.9% [at 25.3 µM] (inactive)
CC[C@@](C)(Nc1ccnc(-c2c[nH]c3ncccc23)n1)C(=O)NCC(F)(F)F | -0.98% (inactive)
CC1=C(C(=O)O)/C(=C/CO[C@@H]2O[C@H](COC(=O)/C=C/c3ccc(O)cc3)[C@@H](O)[C@H](O)[C@H]2O)C(O)C1 (stereo not given in full) | 1.89% [at 25.3 µM] (inactive)
C[C@H](CCC(=O)O)[C@H]1CC[C@H]2[C@@H]3C[C@H](O)[C@@H]4C[C@H](O)CC[C@]4(C)[C@H]3CC[C@]12C | 10.8% (inactive)
CC1CC[C@]2(C(=O)O)CC[C@]3(C(=O)O)C(=CCC4[C@@]5(C)CC[C@H](O[C@@H]6O[C@H](CO)[C@@H](O)[C@H](O)[C@H]6O)C(C)(C)C5CC[C@]43C)C2C1C (stereo not given in full) | 0.462% [at 25.3 µM] (inactive)
CC(=O)N[C@@H](C(=O)O[C@H]1CCC(C)(C)[C@@H]2CCC3=C(COC3=O)[C@@]12C)C(C)C | -2.38% [at 38.5 µM] (inactive)
CC1OC2OC(=O)C3(C)CC4=C(CO)C5=C(CC(=O)C4(C)C(C1=O)C23)C(C)(C)OC(=O)C5 (stereo not given) | -5.38% [at 25.3 µM] (inactive)
CC1(C)CC2=C3C=CC4C5(C)CCC(O)C(C)(C)C5CCC4(C)C3(C)CCC2(C)C(O)C1 (stereo not given) | 0.214% [at 25.3 µM] (inactive)
COc1cc(O)cc(C)c1C(=O)O[C@H]1[C@@H](OC(C)=O)[C@H](n2ccc(=O)[nH]c2=O)O[C@@H]1CO | -0.696% [at 25.3 µM] (inactive)
Fc1ccc2nc(CCC#Cc3ccccn3)cn2c1 | 9.62% (inactive)
C=C[C@H]1C(O[C@@H]2O[C@H](CO)[C@@H](O)[C@H](O)[C@H]2O)OC=C2C(=O)N3CCc4c([nH]c5ccccc45)C3CC21 (stereo not given in full) | 4.07% [at 25.3 µM] (inactive)
O=C1NC(=O)C(c2cn(-c3ccccc3)nc2-c2ccc(F)cc2)N1 (stereo not given) | -29% (inactive)
CC(=O)OC1C(O)C2C(C)C3=CC(=O)OC3(O)CC2C2(C)CCCC(C)(CO)C12 (stereo not given) | 8.41% [at 25.3 µM] (inactive)
O=C(NCc1cccc(O)c1)Nc1nc(-c2ccncc2)cs1 | -13.3% (inactive)
CC1(O)CCCC2(C)C1CCC13CC(CO)C(CCC12)C3 (stereo not given) | 5.8% (inactive)
CC1=CC2C(CC1OC1OC(CO)C(O)C(O)C1O)C(C)CC(=O)C2C(C)C (stereo not given) | 1.32% [at 38.5 µM] (inactive)
CC(=O)O[C@@H]1C[C@@H](OC(C)=O)C(C)(C)/C=C/[C@H](C)[C@H](OC(C)=O)[C@@]2(O)C[C@H](C)[C@H](OC(=O)c3ccccc3)[C@@H]2/C=C/1C | 7.58% [at 25.3 µM] (inactive)
O=C(NCc1cccc(O)c1)c1cc2cc(F)ccc2[nH]1 | -1.96% (inactive)
COC1CC(O[C@H]2CC[C@@]3(C)C(CCC4C3[C@H](OC(C)=O)[C@@H](OC(=O)/C=C/c3ccccc3)[C@]3(C)C(C(C)=O)CC[C@]43O)C2)OC(C)C1OC1CC(OC)C(OC2CC(OC)C(OC3OC(C)C(OC4OC(CO)C(O)C(O)C4O)C(OC)C3O)C(C)O2)C(C)O1 (stereo not given in full) | -0.487% [at 6.55 µM] (inactive)
COc1cc(Br)c(S(=O)(=O)Nc2ccc(C(F)(F)F)c(O[C@@H]3CCN(C)C3)c2)cc1OC | 1.44% (inactive)
COc1c2ccoc2cc2oc(CO[C@@H]3O[C@H](CO)[C@@H](O)[C@H](O)[C@H]3O)cc(=O)c12 | -0.947% [at 38.5 µM] (inactive)
COC(=O)C1=COC(O[C@@H]2O[C@H](CO)[C@@H](O)[C@H](O)[C@H]2O)[C@H]2[C@@H]1[C@H](OC(=O)CCc1ccc(O)cc1)C[C@]2(C)O (stereo not given in full) | 8.68% [at 25.3 µM] (inactive)
COC(=O)N[C@H](C(=O)N1[C@@H]2CC[C@@H](C2)[C@H]1c1nc2ccc(-c3ccc4c(c3)C(F)(F)c3cc(-c5cnc([C@@H]6CCC7(CC7)N6C(=O)[C@@H](NC(=O)OC)C(C)C)[nH]5)ccc3-4)cc2[nH]1)C(C)C | 0.642% [at 25.3 µM] (inactive)
